Data on 54 compounds can be found in ChEMBL document CHEMBL3988442, “University of Dundee, Small-Polar-MMV Screening Library” (2021).

The whole screen tested about 69,000 compounds, of which about 420 (0.61%) showed an effect of 50% or more. The sample holds strong results, similar compounds and a random draw of the others, so the mix is not that of the screen.

This experiment has as its target T1, Histidine--tRNA ligase (Leishmania infantum) (UniProt A4I591).
T1 sequence (whole entry): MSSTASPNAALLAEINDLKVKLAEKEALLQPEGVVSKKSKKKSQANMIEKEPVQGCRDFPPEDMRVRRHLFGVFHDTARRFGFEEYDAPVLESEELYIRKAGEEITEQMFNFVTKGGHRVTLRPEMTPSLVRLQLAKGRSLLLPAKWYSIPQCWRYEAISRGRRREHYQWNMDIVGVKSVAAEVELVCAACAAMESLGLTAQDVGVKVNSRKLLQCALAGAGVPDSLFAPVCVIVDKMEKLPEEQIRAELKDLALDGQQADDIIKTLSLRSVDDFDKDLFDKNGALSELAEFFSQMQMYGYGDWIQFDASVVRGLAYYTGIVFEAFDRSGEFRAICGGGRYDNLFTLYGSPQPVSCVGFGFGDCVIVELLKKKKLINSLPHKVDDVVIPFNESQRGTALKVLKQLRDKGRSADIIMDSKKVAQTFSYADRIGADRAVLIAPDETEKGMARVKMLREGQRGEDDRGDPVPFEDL
The experiment is described as follows: Leishmania infantum Histidine tRNA synthetase (LdHisRS). In kind it is functional. More on the design: scale not given: in the data most compounds retested in dose-response had high values. The settings on record: 30 µM.
For the compound `CN(C)S(=O)(=O)N1C[C@@H]2CC[C@H](C1)N(CCC(=O)NCc1ccco1)C2`, the Percent Effect was 13.6%.
For the compound `Cc1ccc(CNC(C)(C)c2noc(C(C)(C)C)n2)o1`, the Percent Effect was determined as 27.1%.
In the case of `CC1Cc2cc(-c3cncn3CC(=O)NC(C)(C)C)ccc2N1C` (centres undefined), the Percent Effect was 31%.
In the case of `CN1CCO[C@@H]2CN(C(=O)NCc3ccccc3)CC[C@@H]2C1` it was 4.54%.
To `Cc1ccc(-c2noc(CN3CCc4cncnc4C3)n2)cc1` belongs 25.7%; to `Cc1ccnc(N2CCN(C[C@]3(O)CCCN4CCCC[C@@H]43)CC2)c1`, 2.86%; to `Cc1ccc(C(=O)N2CCn3cnc(COCC4CC4)c3C2)cn1`, 15%.
In the case of `CO[C@@H]1CC[C@H]2[C@H]1OCCN2C(=O)C1CCOCC1` it was 23.1%; in that of `Cn1cc(C(C)(O)CNC(=O)c2cc(Br)cn2C)cn1` (centres undefined), 25.5%.
With `NCC1Cc2cc(Oc3cc(F)c(CN4CCCC4)c(F)c3)ccc2O1` (centres undefined), the Percent Effect stood at 57.5%.
In the case of `O=C1NC(c2ccccc2)=N[C@@]12CC[C@@H]1CN(Cc3ccncc3)C[C@@H]12` it was 25%.
As to `Cn1ccc(NC(=O)CN2C[C@H]3CC[C@@H]2CN(Cc2ccccn2)C3)n1`, the Percent Effect worked out at 0%.
As to `O=C1CC[C@@H]2[C@@H](CCN2C(=O)c2ccsc2)N1Cc1ccncc1`, the Percent Effect was found to be 14.7%.
Regarding `Cc1nc(CN2C(=O)CC[C@@H]3[C@H]2CCN3C(=O)C2CCCO2)cs1` (some centres undefined), the Percent Effect was found to be 15.4%.
Take `COc1cccc(CNc2nc(C)cc(C)n2)c1OC`: the Percent Effect amounted to 21.9%.
`CN1CCN(c2cccc(NC(=O)NCc3csc(N(C)C)n3)c2)C1=O`: the Percent Effect amounted to 64.7%.
Take `CSCCCN1C(=O)CC[C@H]2CN(Cc3ncc[nH]3)CC[C@H]21`: the Percent Effect was found to be 1.33%.
In the case of `CCn1ncnc1C1CC(=O)NCc2nc(N3CCCC3)sc21` (centres undefined) it was 15.7%; in that of `O=C1CC(c2ccc(C(=O)O)cc2)c2ncn(-c3ccccc3)c2N1` (centres undefined), 52.4%; in that of `NC(=O)N1C[C@@H]2CN(C(=O)c3ccco3)C[C@@H]2C1`, 15.5%.
Consider `Cn1nc2c(cc1=O)CN(CCc1nc3ccccc3c(=O)[nH]1)CC2`, for which the Percent Effect came to 53.9%.
In the case of `Cc1nc(CNCc2cccc(OC34CCCN(CC3)C4)c2)n[nH]1` (centres undefined) it was 24.7%; in that of `CC(C)NC(=O)[C@@H]1CCO[C@@H]2CCN(c3ncccn3)C[C@@H]21`, 11.1%.
Consider `COc1ccc(-n2cc(CNC(=O)c3ccc[nH]3)nn2)cc1`, for which the Percent Effect came out at 54.2%.
To `CN(C)C[C@@H]1C[C@@H]2CN(C(=O)c3ccoc3)CC[C@@H]2N1CC1CC1` belongs 7.32%; to `CC(=O)N1C[C@@H]2CN(S(=O)(=O)C3CC3)CCO[C@@H]2C1`, 10%.
Consider `c1cc(-c2ccc3c(c2)CCC32CCN(c3nncs3)CC2)ccn1`, for which the Percent Effect was determined as 66.1%.
As to `CN(Cc1ccco1)[C@@H]1CN(Cc2nccn2C)[C@@H]2CCCO[C@H]12`, the Percent Effect came out at 27%.
In the case of `NC(=O)c1ccc(N2CCCCC2)c(NC(=O)c2cc(Br)ccc2F)c1` it was 36.8%.
In the case of `O=C(c1ccnnc1)N1C[C@@H](OCc2cccnc2)[C@H]2OCCC[C@H]21` it was 22.9%; in that of `O=S(=O)(CCCn1cncn1)Cc1cccc(F)c1`, -11.8%; in that of `COCCn1cc(NC(=O)C(C)CCc2ccccc2F)ccc1=O` (centres undefined), 102%.
In the case of `COC[C@@]12CCC[C@@H]1CN(C(=O)CN(C)C)C2` it was 5.77%; in that of `CC(=O)N1CC[C@H]2CC(=O)N(C3CC3)CC[C@H]2C1`, 22.2%; in that of `CCCc1ccc(CN2CCC3(CC2)CNC(=O)C3)o1`, 11.7%.
On to `CN(C)C(=O)[C@H]1C[C@@H]2CN(c3ncccn3)C[C@H]1O2`, for which the Percent Effect was 22.2%.
For `CC(C)N1C[C@@H]2OCC(=O)N(Cc3ccccc3)[C@@H]2C1`, the Percent Effect amounted to 8.11%.
Consider `Cc1noc([C@@H]2C[C@@H]3CCN(c4nnc(C)s4)C[C@H]3O2)n1`, for which the Percent Effect is 13.5%.
To `Cc1noc(C)c1CNc1cccc(C(=O)N2CCCC(O)C2)c1` (centres undefined) belongs 27.4%.
In the case of `COCc1nc2cc(NCc3ccc(C)o3)ccc2o1` it was 102%; in that of `Cc1cc(C(=O)N2C[C@H]3CC[C@@H]2CN(C)C3)ccc1Cl`, 7.14%.
For the compound `COc1ccc(C2CC(=O)NCc3nc(N(C)C)sc32)c(O)c1` (centres undefined), the Percent Effect was determined as 10.8%.
In the case of `CN(C)CC1CN(Cc2coc(-c3cccs3)n2)CCO1` (centres undefined) it was 14.9%.
To `CN(C)CC(=O)N1CCCC1c1ccccn1` (centres undefined) belongs 8.63%; to `COCCOc1ncccc1C(=O)N1CCCCC1c1nccs1` (centres undefined), 14.9%.
For `Cc1ccccc1CCC1CCCN(C(=O)Cc2cc(=O)[nH]c(N)n2)C1` (centres undefined), the Percent Effect worked out at 18.3%.
In the case of `Cc1cc(C(=O)NCC(F)(F)F)c2c(C3CCNCC3)noc2n1` it was 19.3%; in that of `COc1ccc(N2Cc3nc(N)ncc3C2=O)cc1`, 0%.
To `CC(C)n1nc2c(cc1=O)CN(c1ncnc3ccsc13)CC2` belongs 11.7%; to `c1ccc2c(c1)CN(c1ncnc3c1CCNC3)CCO2`, 16.1%.
Take `Fc1ccc(N2CCC3(CC2)CC(OCc2cccnc2)CO3)cc1` (centres undefined): the Percent Effect amounted to 56.1%.
On to `COCCN1CCO[C@H]2CN(Cc3cc[nH]n3)C[C@H]21`, for which the Percent Effect is 23.8%.
As to `COc1ccccc1C1CC(=O)Nc2c1c(=O)[nH]n2C(C)C` (centres undefined), the Percent Effect turned out to be 16.5%.
As for `CC(C)NC(=O)N1CC[C@H]2[C@H]1CCN2c1ncccn1`, the Percent Effect was 15.4%.
